Measurements taken from PubChem BioAssay AID430 (Sanford-Burnham Center for Chemical Genomics, 2006).
Among all 63,000 compounds or so, about 1,100 (1.7%) were called active. The full list was thinned out, with actives kept by preference. Results with a measured potency or affinity are listed apart. Unmarked numbers belong to inactive results. Cut-off read from the data, not from the text of the source: active = cytotoxicity above about 50%; inactive = the rest.

Assay: HPDE-C7 pancreatic duct cell viability loss – fluorescence, HTS (AID 430);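 note: cells exposed to compound for 48 hours before viability readout; 0% = vehicle and 100% = reference cytotoxic drug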
Details: HPDE-C7 pancreatic duct cells viability, at 10 µM, hits give high values
In the case of `Cc1nn(-c2ccccc2)c(C)c1C(=O)OC/C(O)=C(\C#N)c1nc2ccccc2[nH]1`, the cytotoxicity is reported as 7.4%.
Work on `CN1CCN(C(=O)c2ccc3ccccc3c2)CC1` yielded a cytotoxicity of -15.3%.
`CS(=O)(=O)c1ccc2nc(NC(=O)Cc3ccccc3)sc2c1` showed a cytotoxicity of 0.9%.
Compound `COC(=O)c1ccccc1NC(=O)CSc1nnc(CNS(=O)(=O)c2ccc(C)cc2)n1C` has a cytotoxicity of -12.6%.
For `CCOC(=O)CSC1=C(C#N)C(c2sccc2C)CC(=O)N1` (stereo not given), the cytotoxicity was 63.5% (active).
In the case of `Cc1ccc2c(c1)-c1c(ssc1=S)C(C)(C)N2C(=O)CSc1nncn1C`, the cytotoxicity is reported as -1.2%.
Work on `COCCCN1C(=O)c2[nH]nc(-c3ccccc3O)c2C1c1cccc(Cl)c1` (stereo not given) yielded a cytotoxicity of 13.3%.
`CCOc1cccc(-c2nnc3n2N=C(c2cc(OC)ccc2OC)CS3)c1` showed a cytotoxicity of 28.5%.
For `Cc1cc(C)nc(SCC(=O)c2ccc(O)cc2O)n1`, the cytotoxicity was -21%.
Work on `COC(=O)c1ccc(-c2nc3ccccc3o2)cc1` yielded a cytotoxicity of -9.2%.
`CC(NC(=O)CC12CC3CC(CC(C3)C1)C2)C(=O)O` (stereo not given) gave a cytotoxicity of 3%.
Work on `O=C(CSc1nnc(-c2ccc(Cl)cc2)n1Cc1ccco1)c1cccs1` yielded a cytotoxicity of -6.2%.
In the case of `CCC(C)(C)n1nnnc1C(c1ccccc1F)N1CCC(C(N)=O)CC1` (stereo not given), the cytotoxicity is reported as 56.3% (active).
Compound `CCOC(=O)CSc1nnc([C@H](CC(C)C)NC(=O)OC(C)(C)C)o1` has a cytotoxicity of 1.4%.
`O=S(=O)(Nc1nc2ccccc2nc1NCc1ccco1)c1ccc(Cl)cc1` gave a cytotoxicity of 18.1%.
For `Cc1c(C(=O)OC2CCCCC2)[nH]c2c1C(=O)CC(C)(C)C2`, the cytotoxicity was -3.5%.
`COc1ccc(OC)c2sc(NC(=O)CCS(=O)(=O)c3ccccc3)nc12` showed a cytotoxicity of -0.4%.
For `O=C1CCc2cc(S(=O)(=O)N3CCC(C(=O)NC4CCCC4)CC3)ccc2N1`, the cytotoxicity was 0.9%.
`Oc1c(CN2CCc3ccccc3C2)cc(Cl)c2cccnc12` gave a cytotoxicity of 7.8%.
`CCn1c2ccccc2c2cc(N)ccc21` gave a cytotoxicity of 15.8%.
In the case of `Fc1ccc(-n2c(-c3ccco3)nc3nc4ccccc4nc32)cc1`, the cytotoxicity is reported as -1.1%.
In the case of `CN1CCN(c2ncnc3c2sc2nc(N4CCCC4)c4c(c23)CC(C)(C)OC4)CC1`, the cytotoxicity is reported as -7.2%.
With `CC(C)N1C(=O)CCC1C(=O)N1CCN(c2ccccn2)CC1` (stereo not given) the cytotoxicity was 9.8%.
In the case of `COc1ccccc1NC(=O)N(Cc1ccco1)Cc1cc2ccc(C)c(C)c2[nH]c1=O`, the cytotoxicity is reported as 72.8% (active).
For `Nc1c(C(=O)NCc2ccco2)sc2nc3c(cc12)C(=O)CCC3`, the cytotoxicity was 56.5% (active).
Work on `CC(=O)N1CCc2cc(S(=O)(=O)NCCN3CCC(C)CC3)ccc21` yielded a cytotoxicity of 2.7%.
In the case of `COc1ccccc1NC(=O)CN1CCN(Cc2ccccc2)CC1`, the cytotoxicity is reported as 3%.
`Cc1ccc(C)c(NC(=O)c2nnn(Cc3ccccc3C)c2N)c1` showed a cytotoxicity of 1.7%.
For `CCNC(=O)CSc1nc2ccccc2c(=O)n1OC`, the cytotoxicity was -1%.
In the case of `COC(=O)c1[nH]c2c(c1C)C(=O)CC(c1ccccc1)C2` (stereo not given), the cytotoxicity is reported as 45.6%.
`CC(C)(C)C1CCc2c(sc(NC(=O)c3cc(C4CC4)on3)c2C#N)C1` (stereo not given) showed a cytotoxicity of 30.3%.
For `CN(Cc1ccccc1)C(=O)CCS(=O)(=O)c1ccc2c(c1)n(C)c(=O)c(=O)n2C`, the cytotoxicity was -7%.
In the case of `CCc1nnc(NC(=O)c2cccc(C(=O)Nc3nnc(CC)s3)n2)s1`, the cytotoxicity is reported as 52.5% (active).
With `Cc1ccccc1Cn1cc(NC(=O)c2noc3c2CC(C(C)(C)C)CC3)cn1` (stereo not given) the cytotoxicity was 25.7%.
`Cc1cc(NC(=O)COC(=O)c2cccc(S(=O)(=O)N3CCOCC3)c2)no1` showed a cytotoxicity of -14.7%.
`COc1ccccc1CNC(=O)c1cc2c(=O)n(C)c3ccccc3c2n1C` gave a cytotoxicity of 15.2%.
With `N#Cc1nc(-c2ccc(OCc3ccc(Cl)cc3)cc2)oc1NCc1cccnc1` the cytotoxicity was 53.4% (active).
For `C/C=C/COc1nc2c(c(=O)n(C)c(=O)n2C)n1C`, the cytotoxicity was -4%.
Work on `COc1ccc(-n2c(Cc3cccn3C)nnc2SCC(=O)NCC2CCCO2)cc1` (stereo not given) yielded a cytotoxicity of -8.1%.
In the case of `CCNC(=O)C1CC(=O)N(Cc2ccc3c(c2)OCO3)C(=Nc2ccc(F)cc2)S1` (stereo not given), the cytotoxicity is reported as 50.6% (active).
`Cc1ccccc1-n1nnnc1-c1ccccc1` gave a cytotoxicity of -2.5%.
Work on `Cn1cc(S(=O)(=O)Cc2ccc(F)cc2)c2ccccc21` yielded a cytotoxicity of 8.8%.
With `CC(=O)c1cccc(NC(=O)c2ccc(NS(C)(=O)=O)cc2)c1` the cytotoxicity was 17.5%.
`FC(F)(F)c1cc(-c2ccco2)nc(NCc2ccccc2)n1` showed a cytotoxicity of 9.1%.
`CN1CCN(S(=O)(=O)c2ccc(NC(=O)c3cccs3)cc2)CC1` showed a cytotoxicity of -7.7%.
In the case of `CC(C)(C)c1cc(C(=S)N2CCN(CCO)CC2)cc(C(C)(C)C)c1O`, the cytotoxicity is reported as -4.1%.
Work on `Cc1cc2ccccc2n1CCNC(=O)c1ccc(S(=O)(=O)N2CCOCC2)cc1` yielded a cytotoxicity of -3.1%.
For `CCCC(=O)Nc1cccc2c1CCCC2`, the cytotoxicity was 2.9%.
Compound `CCc1c(C(=O)Nc2ccc(S(=O)(=O)N3CCOCC3)cc2)csc1C` has a cytotoxicity of 11%.
In the case of `CCSc1nnc(NC(=O)CN(C)S(=O)(=O)c2ccc(F)cc2)s1`, the cytotoxicity is reported as -4.8%.
`c1ccc(C2=Nn3c(nnc3-c3cc(-c4ccccc4)n[nH]3)SC2)cc1` gave a cytotoxicity of 5.2%.
Work on `Cc1c(/C=N/n2cnnc2)c2ccccc2n1CCOc1ccc(Cl)cc1` yielded a cytotoxicity of 15.9%.
Compound `CC(=O)N1CCN=C1SCc1ccccc1` has a cytotoxicity of 3%.
Compound `O=c1[nH]c(NCCO)nc2c1C1(CCCCC1)Cc1ccccc1-2` has a cytotoxicity of 13.1%.
`Cc1nc(N2CCC(C)CC2)c2c(C)c(C(=O)O)sc2n1` showed a cytotoxicity of -38.1%.
With `Cn1c(=O)c2cc(S(=O)(=O)N3CCN(c4cccc(C(F)(F)F)c4)CC3)ccc2n(C)c1=O` the cytotoxicity was -2.2%.
For `COc1cccc(Oc2cncnc2-c2ccc(OC)cc2O)c1`, the cytotoxicity was 20.3%.
Compound `NS(=O)(=O)c1ccc(Nc2nc(-c3ccc(O)cc3)cs2)cc1` has a cytotoxicity of -1.2%.
`Cc1ccc(OCCn2nc3ccccc3n2)c(C)c1` gave a cytotoxicity of -1.3%.
With `O=C(Nc1ncccc1Cl)c1cccc(F)c1` the cytotoxicity was 62.6% (active).
Compound `COc1ccccc1N1CCN(C(=O)C2CC=CCC2C(=O)O)CC1` (stereo not given) has a cytotoxicity of 9.5%.
In the case of `CCn1c(C2CC(=O)N(Cc3ccccc3)C2)nc2ccccc21` (stereo not given), the cytotoxicity is reported as -14.7%.
Work on `O=C(COC(=O)c1n[nH]c2ccccc12)NC(=O)NCc1ccco1` yielded a cytotoxicity of -1.6%.
In the case of `COc1cccc(-c2nnc(NC(C)=O)o2)c1`, the cytotoxicity is reported as 7.6%.
`Cc1ccc2[nH]c(=O)c(CN(CCN3CCOCC3)C(=O)Nc3ccc(F)cc3)cc2c1` showed a cytotoxicity of 1.9%.
With `Cc1ccc(-c2nnn(CC(=O)N(c3ccccc3)C(C(=O)NC3CCCC3)c3ccco3)n2)o1` (stereo not given) the cytotoxicity was -1%.
`COc1ccc(CN(CCCN2CCOCC2)S(=O)(=O)N(C)C)cc1OC` gave a cytotoxicity of -7.2%.
With `Cn1cccc1C(=O)OCc1cc(Cl)cc2c1OCOC2` the cytotoxicity was 1.1%.
Compound `O=C(CSc1nc2ccccc2s1)Nc1ncccn1` has a cytotoxicity of -3.2%.
`O=C(COc1cnc2ccccc2n1)NCCC1=CCCCC1` showed a cytotoxicity of -1.1%.
In the case of `Cc1ccc(-c2nnc(N3CCN(S(C)(=O)=O)CC3)c3ccccc23)cc1`, the cytotoxicity is reported as -1.3%.
For `O=C1c2oc3ccc(Cl)cc3c(=O)c2C(c2cccc(Br)c2)N1CCO` (stereo not given), the cytotoxicity was 0.8%.
For `CC(C)CCNc1ncnc2c1nnn2Cc1ccccc1Cl`, the cytotoxicity was -10.8%.
Compound `CCN(C(=O)CCS(=O)(=O)c1ccc(Br)cc1)c1ccc2c(c1)OCO2` has a cytotoxicity of 8.6%.
In the case of `CCCC(=O)Nc1cc(OC)c(OC)cc1C(=O)O`, the cytotoxicity is reported as 6.8%.
`CCOc1ccc(C(=O)N2CCc3cc(OC)c(OC)cc3C2)cc1OCC` gave a cytotoxicity of 18.6%.
`Cc1cc(Nc2nc3c(c(=O)n(C)c(=O)n3C)n2C)n(-c2ccccc2)n1` showed a cytotoxicity of -9%.
Compound `CS(=O)CCC(NS(=O)(=O)c1ccccc1)C(=O)O` (stereo not given) has a cytotoxicity of -7.3%.
`Cc1cc2c(cc1C)NC(CC(=O)NCc1ccccc1)C(=O)N2` (stereo not given) showed a cytotoxicity of 1.1%.
Work on `CCOc1ccc2nc(C(C)O)[nH]c2c1` (stereo not given) yielded a cytotoxicity of -5.7%.
Compound `CCOC(=O)C(C#N)c1ccccn1` (stereo not given) has a cytotoxicity of -13.9%.
With `CC(=O)C(C(C)=O)c1c(Cl)c(O)c(O)c2c(C(=O)c3ccccc3)coc12` the cytotoxicity was 82.2% (active).
Compound `COc1cc2cc3c(N)c(C(=O)NCc4ccco4)sc3nc2cc1OC` has a cytotoxicity of 31.5%.
`Cc1cc2cc(CN(C(=O)C3CC3)C3CCCC3)c3nnnn3c2cc1C` gave a cytotoxicity of -22.1%.
`O=C(CSCc1cccc(Br)c1)N1CCOCC1` gave a cytotoxicity of -8.7%.
`NC1=NC2(CCN(Cc3ccccc3)CC2)n2c(nc3ccccc32)N1` showed a cytotoxicity of 0.8%.
Work on `CCOCCCNC(=O)C(NC(=O)c1ccc(=O)[nH]c1)c1ccccc1` (stereo not given) yielded a cytotoxicity of 2.7%.
In the case of `COc1cccc(/C(O)=C2/C(=O)C(=O)N(CCN3CCOCC3)C2c2cccnc2)c1` (stereo not given), the cytotoxicity is reported as -7.7%.
With `N=c1c(C(=O)NCc2ccccc2)cc2c(=O)n3ccccc3nc2n1Cc1ccco1` the cytotoxicity was 1.8%.
In the case of `COc1cc2c(cc1OC)CN(C(=O)c1ccccc1C(=O)O)CC2`, the cytotoxicity is reported as -15.6%.
`Cc1oc(-c2ccc(F)cc2)cc1-c1nn2c(-c3ccco3)nnc2s1` showed a cytotoxicity of -18%.
In the case of `Cc1cccc(Nc2ccccc2)c1`, the cytotoxicity is reported as -12.8%.
With `COC(=O)c1ccc(Oc2ccc3nnc(C)n3n2)cc1` the cytotoxicity was -7.1%.
Work on `CC(C)CCN1C(=O)CCC1(C)C(=O)NC1CCCCCC1` (stereo not given) yielded a cytotoxicity of -16.5%.
With `Cc1ccccc1OCc1nc(-c2ccc(-n3cccc3)cc2)no1` the cytotoxicity was 62.3% (active).
